This is an account of results in the supplement of paper PMC5641865, “A screen for kinase inhibitors identifies antimicrobial imidazopyridine aminofurazans as specific inhibitors of the Listeria monocytogenes PASTA kinase PrkA” (The Journal of Biological Chemistry, 2017).

Molecules are shown by their SMILES. ± gives the standard deviation of the averaged measurements.
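Also: End-point A600 read in BHI broth at 37 °C with 2% DMSO, inhibition computed as (1 − OD with compound plus ceftriaxone ÷ OD with ceftriaxone only) × 100.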

The experiment deals with Listeria monocytogenes 10403S. As to the kind of experiment: growth inhibition relative to ceftriaxone-alone control; higher = stronger potentiation of ceftriaxone growth inhibition. The note with it: 10 µM; ceftriaxone 1 ug/ml; 12 h.
Consider `Fc1cc(-c2cccc3ncc(-c4cnn(C5CCNCC5)c4)nc23)cc(F)c1CN1CCOCC1`, for which the growth inhibition is 82.1 ± 22%.
Next, `COc1cc2ncnc(Nc3ccc(C)c(O)c3)c2cc1OC`: -12.9 ± 9.4%; `COc1cc(Nc2c(C#N)cnc3cc(OCCCN4CCN(C)CC4)c(OC)cc23)c(Cl)cc1Cl` [Bosutinib (SKI-606)]: 72.2 ± 1.1%.
Next, `COc1ccccc1-c1cc(/C=C2\C(=O)Nc3ncc(Br)cc32)cc(Br)c1O`: -8.54 ± 8.1%; `N#C/C(=C\c1ccc(O)c(O)c1)C(=O)NCc1ccccc1`: 28.7 ± 25%; `CCn1c(N)c(C(=O)NC)c(=O)c2ccc(C#CC(C)(O)COC)nc21` (stereo not drawn): 2.07 ± 6.6%.
Next, `CC[C@@H]1C(=O)N(C)c2cnc(Nc3ccc(C(=O)N[C@H]4CC[C@H](N5CCN(CC6CC6)CC5)CC4)cc3OC)nc2N1C(C)C` [BI6727 (Volasertib)]: 56.9 ± 16%.
Take `Cn1cc(-c2ccc3nnc(C(F)(F)c4ccc5ncccc5c4)n3n2)cn1`: the growth inhibition was found to be 17.1 ± 33%.
